Source: PubChem BioAssay (NCATS)
Records with an inconclusive call do not appear. Calls of active or inactive are those of the source. Calls follow the shape of the dose curve; as a rule, active = well fitted curve in the direction sought with a large enough effect; inconclusive = small, poorly fitted or top-dose-only effect, or effect the other way, or another doubt; inactive = no such curve, though single readings can be large or run the other way.

experiment: qHTS Assay for Identification of Small Molecule Agonists for NFkB Signaling Pathway. (AID 624478); settings: NFkB pathway reporter cell assay, agonist mode, cells co-stimulated with 10 pM TNF alpha; series mostly up to 46.1 µM; activation: at the top concentration;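 also: compounds tested together with TNF alpha at its EC50 of 10 pM; 0% is about no effect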
Description: The TNF alpha/NFkB signaling pathway was assayed in NFkB-bla cells (Invitrogen), a ME-180 cervical carcinoma line containing a stably integrated beta-lactamase reporter gene controlled by a NFkB response element. This reporter is induced by TNF alpha at 10 pM EC50 and inhibited by the proteosome inhibitor MG-132 at approximately 100 nM IC50. The assay was screened at the EC50 of TNF alpha activation to identify activators of TNF alpha/NFkB signaling
Cells were trypsinized, washed in assay medium (AM, OPTI MEM with 0.5% fetal bovine serum, 0.1 mM nonessential amino acids, 1 mM sodium pyruvate, 10mM HEPES pH 7.3, 100U/ml penicillin, and 100 ug/ml streptomycin) and plated at 1000 cells/5 uL/well into black clear-bottom 1536 well plates. After an overnight incubation at 37 C and 5% CO2, 23 nL of compound were delivered by a pin tool, 1 uL of TNF alpha (10 pM final concentration in AM) was added and plates were incubated at 37 C for 5 hrs. One uL of LiveBLAzerTM detector mix (Invitrogen) was added, the plates incubated at room temperature for 2 hrs, and fluorescence intensity at 460 and 530 nm emission was measured at 405 nm excitation by an Envision (Perkin Elmer).

SMILES | activation
CCOC(=O)C(C)Oc1cccc2c(=O)n(CC(=O)Nc3ccc4c(c3)OCCO4)ccc12 (configuration not stated) | 0.132% (inactive)
Cc1cccc(-c2[nH]ncc2-c2ccc3ncccc3n2)n1 | -1.36% [at 92.2 µM] (inactive)
CCOC(=O)C1=C(O)C(=O)N(Cc2ccccc2)C1 | 5.39% (inactive)
CC(C)c1ccc2c(c1)c(SC(C)(C)C)c(CC(C)(C)C(=O)O)n2Cc1ccc(Cl)cc1 | -0.99% (inactive)
Cc1ccc(NC(=O)c2ccc(CN3CCN(C)CC3)cc2)cc1Nc1nccc(-c2cccnc2)n1 | -0.889% (inactive)
C[C@@H](N)C1CCC(C(=O)Nc2ccncc2)CC1 (some centres not stated) | -0.733% (inactive)
CCN(CC)CCOc1ccc(Nc2ncc3cc(-c4c(Cl)cccc4Cl)c(=O)n(C)c3n2)cc1 | 13.8% (inactive)
Nc1nc(Cl)nc2c1ncn2[C@H]1C[C@H](O)[C@@H](CO)O1 | -2.58% [at 92.2 µM] (inactive)
COc1cc2c(N3CCN(C(=O)Nc4ccc(OC(C)C)cc4)CC3)ncnc2cc1OCCCN1CCCCC1 | 1.16% (inactive)
CC(C)C[C@H](NC(=O)[C@H](Cc1ccccc1)NC(=O)c1cnccn1)B(O)O | -1.87% (inactive)
Nc1cccc2c1CN(C1CCC(=O)NC1=O)C2=O (configuration not stated) | -3.02% [at 92.2 µM] (inactive)
Cc1nc(Nc2ncc(C(=O)Nc3c(C)cccc3Cl)s2)cc(N2CCN(CCO)CC2)n1 | 7.96% (inactive)
Cc1ccc(Nc2nccc(N(C)c3ccc4c(C)n(C)nc4c3)n2)cc1S(N)(=O)=O | 0.362% (inactive)
S=c1nc[nH]c2nc[nH]c12 | -1.22% [at 92.2 µM] (inactive)
CCN(CCO)CCCC(C)Nc1ccnc2cc(Cl)ccc12 (configuration not stated) | 0.268% (inactive)
Cc1cccc(C#Cc2ccccc2)n1 | -0.423% (inactive)
COc1cc(Nc2c(C#N)cnc3cc(OCCCN4CCN(C)CC4)c(OC)cc23)c(Cl)cc1Cl | -1.41% (inactive)
